A short description of experiment [1]: anti-His antibody binders, primary screen, artefact control for SMM control protein annotation, biochemical, small-molecule microarray, 635 nm fluorescence (AID 1128).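 Further: score merges feature fluorescence with signal-to-noise for each printed compound spot.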 As to conditions: anti-His Alexa647 antibody binding, higher = more signal.
The test system of experiment [2] is Human papillomavirus type 1a E7 protein (residues 1-88). Description: HPV1a E7 small-molecule binders, primary screen, biochemical, small-molecule microarray, residues 1-88, 635 nm (AID 1129). As to conditions: small-molecule microarray binding, fluorescence 635 nm; higher = more signal.
The target of experiment [3] is Focal adhesion kinase 1 (Homo sapiens) (UniProt Q05397). Description: small-molecule microarray binders of FAK, primary screen, biochemical, 635/667 nm fluorescence, BSA, DTT (AID 1130).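 Further: composite of spot emission at 667 nm and signal to noise over triplicate slides.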 As to conditions: PTK2 binding, 635 nm fluorescence, higher = more signal.
Sequence of Focal adhesion kinase 1 (Homo sapiens) (Q05397 whole entry, looked up): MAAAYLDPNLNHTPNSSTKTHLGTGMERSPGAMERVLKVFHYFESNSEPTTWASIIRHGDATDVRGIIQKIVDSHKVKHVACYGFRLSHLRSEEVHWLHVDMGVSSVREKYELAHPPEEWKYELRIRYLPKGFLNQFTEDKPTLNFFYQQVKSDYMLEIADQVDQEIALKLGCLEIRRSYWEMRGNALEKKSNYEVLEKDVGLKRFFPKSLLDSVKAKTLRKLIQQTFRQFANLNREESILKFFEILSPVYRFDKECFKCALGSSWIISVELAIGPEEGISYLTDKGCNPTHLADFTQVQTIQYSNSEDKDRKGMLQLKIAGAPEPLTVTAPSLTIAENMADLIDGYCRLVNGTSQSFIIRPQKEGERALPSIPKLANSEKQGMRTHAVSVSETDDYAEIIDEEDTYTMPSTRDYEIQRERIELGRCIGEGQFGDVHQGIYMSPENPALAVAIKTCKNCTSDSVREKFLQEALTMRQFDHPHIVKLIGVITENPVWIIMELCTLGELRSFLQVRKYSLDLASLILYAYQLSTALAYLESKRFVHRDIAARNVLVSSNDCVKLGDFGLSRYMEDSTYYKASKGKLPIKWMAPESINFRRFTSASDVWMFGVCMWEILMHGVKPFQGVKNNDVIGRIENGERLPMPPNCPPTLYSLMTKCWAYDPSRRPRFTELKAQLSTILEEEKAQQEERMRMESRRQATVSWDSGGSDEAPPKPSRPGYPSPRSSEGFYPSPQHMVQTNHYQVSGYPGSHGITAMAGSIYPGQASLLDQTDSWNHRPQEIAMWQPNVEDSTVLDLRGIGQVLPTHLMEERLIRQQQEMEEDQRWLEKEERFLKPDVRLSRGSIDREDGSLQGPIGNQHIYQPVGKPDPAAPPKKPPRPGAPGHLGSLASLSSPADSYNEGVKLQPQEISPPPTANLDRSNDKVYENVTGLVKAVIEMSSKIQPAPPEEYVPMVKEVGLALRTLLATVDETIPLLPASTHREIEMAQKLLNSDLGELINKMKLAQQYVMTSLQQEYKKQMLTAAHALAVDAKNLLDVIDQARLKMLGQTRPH
The subject of experiment [4] is Fibrinogen (Alexa647-labelled). The experiment is described as follows: fibrinogen binders on compound microarrays, profiling panel, artefact control for SMM control-protein annotation, biochemical, small-molecule microarray, 635/667 nm fluorescence (AID 1131).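 Further: z-score merges 667 nm fluorescence with per-spot signal-to-noise over triplicate slides.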 As to conditions: fibrinogen-A647 binding fluorescence, higher = more signal.
Experiment [5] deals with Follistatin (Homo sapiens) (UniProt P19883). Description: follistatin binders on small-molecule microarrays, primary screen, biochemical, small-molecule microarray, 635/667 nm fluorescence (AID 1132). Conditions: FST binding, 635 nm fluorescence, higher = more signal.
Sequence of Follistatin (Homo sapiens) (P19883 whole entry, looked up): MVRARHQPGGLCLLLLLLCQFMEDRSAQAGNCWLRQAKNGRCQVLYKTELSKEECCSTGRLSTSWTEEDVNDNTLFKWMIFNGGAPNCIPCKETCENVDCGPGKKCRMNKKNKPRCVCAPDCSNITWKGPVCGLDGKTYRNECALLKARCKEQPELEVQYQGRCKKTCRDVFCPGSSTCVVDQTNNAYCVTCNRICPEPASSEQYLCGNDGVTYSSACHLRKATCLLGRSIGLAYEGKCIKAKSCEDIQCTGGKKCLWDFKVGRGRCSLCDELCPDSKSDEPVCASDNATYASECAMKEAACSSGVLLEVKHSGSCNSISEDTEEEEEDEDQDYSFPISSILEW
Experiment [6] has as its target Fibroblast growth factor 2 (Homo sapiens) (UniProt P09038). Description: FGF2 binders on small-molecule microarrays, primary screen, biochemical, small-molecule microarray, 635/667 nm fluorescence (AID 1133). As to conditions: small-molecule microarray binding, FGF2, fluorescence 635/667; higher = more signal.
A short description of experiment [7]: mitochondrial membrane potential change in A549 cells, profiling panel, cell-based, JC-1 fluorescence, basal, 24 h, 100 nL (AID 1138).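 Further: A549 lung adenocarcinoma cells under basal conditions with no added stimulus; test concentration not given here.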 As to conditions: higher = more signal.
The test system of another experiment is Lefty1. The experiment is described as follows: Lefty1 binders on small-molecule microarrays, primary screen, biochemical, small-molecule microarray, 635/667 nm fluorescence (AID 1139). As to conditions: small-molecule microarray binding, fluorescence 635/667; higher = more signal.
Experiment [8] concerns wheat germ agglutinin (Triticum aestivum), Alexa647-labelled. Description: wheat germ agglutinin binders on compound microarrays, profiling panel, artefact control for SMM control-protein annotation, biochemical, small-molecule microarray, 635/667 nm fluorescence (AID 1140).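 Further: score merges 667 nm feature emission with signal to noise over triplicate slides.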 Conditions: WGA-A647 binding, 635 nm fluorescence, higher = more signal.
Experiment [9] has as its target Luciferin 4-monooxygenase (Photinus pyralis) (UniProt P08659). Description: firefly luciferase enzyme inhibitors, primary screen, biochemical, luminescence, purified enzyme, 2006 set (AID 1141).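 Further: cell-free assay with purified firefly luciferase at 100 ng per well in PBS; test concentration not given here.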 Conditions: SteadyGlo luminescence, 30 min, higher = more signal, called active from +8 up or from −8 down.
The subject of experiment [10] is Wnt5a (protein binding on small-molecule microarray). The experiment is described as follows: Wnt5a binders on small-molecule microarray, primary screen, biophysical, 635/667 nm fluorescence (AID 1142).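 Further: fluorescence read at 667 nm with signal to noise per printed feature.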 As to conditions: 635 nm fluorescence, higher = more signal.
Experiment [11] can be described thus: cell viability in Huh7 cells, primary screen, cytotoxicity control for HCV replication inhibitor project, CellTiter-Glo luminescence, basal, 48 h (AID 1143).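 Further: Huh7 hepatoma cells carrying a hepatitis C replication reporter with no stimulus; test concentration not given here.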 Conditions: Huh7 HCV replicon, higher = more signal, called active from +8 up or from −8 down.
Experiment [12] in a line: P. aeruginosa biofilm formation inhibitors, primary screen, PAO1 strain, BacTiter-Glo luminescence, LB-PBS (AID 1144). Conditions: 12 h, higher = more signal.
The nature of experiment [13]: CREB reporter modulators without forskolin, primary screen, cell-based, PC12, CRE-LacZ reporter, unstimulated (AID 1145). As to conditions: no forskolin, luminescence, 4.5 h, higher = more signal, called active from +8 up or from −8 down.
Experiment [14] in a line: CREB reporter modulators under forskolin, primary screen, cell-based, PC12, CRE-LacZ reporter, forskolin-stimulated (AID 1146).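 Further: PC12 cells with 6xCRE LacZ reporter stimulated by forskolin 10 µM; beta-galactosidase reporter signal reflecting CREB driven transcription.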 Conditions: luminescence, 4.5 h, higher = more signal, called active from +8 up or from −8 down.
Experiment [15] deals with Streptavidin (Streptomyces avidinii) (UniProt P22629). Description: streptavidin binders on small-molecule microarray, primary screen, artefact control for SMM compound annotation, biophysical, 635/667 nm fluorescence (AID 1147).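 Further: signal reflects streptavidin binding to arrayed compounds as a control protein.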 Conditions: streptavidin binding, higher = more signal.
Sequence of Streptavidin (Streptomyces avidinii) (P22629 whole entry, looked up): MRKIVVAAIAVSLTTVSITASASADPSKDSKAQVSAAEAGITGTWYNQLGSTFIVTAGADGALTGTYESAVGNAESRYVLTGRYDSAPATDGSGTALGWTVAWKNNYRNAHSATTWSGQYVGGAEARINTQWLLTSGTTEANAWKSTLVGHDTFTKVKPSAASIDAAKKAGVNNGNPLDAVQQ
A short description of experiment [16]: small-molecule binders of probe aInhba, primary screen, biochemical, small-molecule microarray, 635/667 nm fluorescence (AID 1148).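 Further: score merges 667nm spot fluorescence with signal-to-noise for antibody binding to printed compounds.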 Conditions: higher = more signal.
Experiment [17] concerns the target Torsin-1A (Homo sapiens) (UniProt O14656). Description: torsin A binders from cell lysate, primary screen, small-molecule microarray, wild-type, 635/667 nm (AID 1149). As to conditions: COS7 hTOR1A-WT lysate, 635 nm fluorescence, higher = more signal.
Experiment [18] has the same target. The experiment is described as follows: small-molecule binders of mutant TOR1A in lysate, primary screen, cell lysate, small-molecule microarray, COS7 lysate, 635/667 nm fluorescence (AID 1150).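 Further: score pools 667 nm emission and signal to noise measuring lysate protein binding.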 As to conditions: COS7 hTOR1A mutant lysate, 635 nm fluorescence, higher = more signal.
The subject of experiment [19] is Sonic hedgehog protein (Shh). The experiment is described as follows: small-molecule binders of Shh protein, primary screen, biochemical, small-molecule microarray, 635/667 nm fluorescence (AID 1151).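 Further: Shh protein binding to compounds spotted on small-molecule microarray slides; score combines spot fluorescence intensity with signal-to-noise across triplicate slides.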 As to conditions: small-molecule microarray binding, 635 nm fluorescence; higher = more signal.

Calls of active or inactive are those of the source. Unless noted, how the calls were made is not given here.

Sequence of Fibroblast growth factor 2 (Homo sapiens) (P09038 whole entry, looked up): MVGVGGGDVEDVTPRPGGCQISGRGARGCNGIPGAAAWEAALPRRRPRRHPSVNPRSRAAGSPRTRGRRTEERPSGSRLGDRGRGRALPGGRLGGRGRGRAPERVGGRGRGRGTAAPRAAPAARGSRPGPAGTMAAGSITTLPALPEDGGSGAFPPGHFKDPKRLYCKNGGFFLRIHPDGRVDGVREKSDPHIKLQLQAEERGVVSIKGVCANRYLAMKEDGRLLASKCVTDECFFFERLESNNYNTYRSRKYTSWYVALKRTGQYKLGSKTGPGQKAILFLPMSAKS
Sequence of Torsin-1A (Homo sapiens) (O14656 whole entry, looked up): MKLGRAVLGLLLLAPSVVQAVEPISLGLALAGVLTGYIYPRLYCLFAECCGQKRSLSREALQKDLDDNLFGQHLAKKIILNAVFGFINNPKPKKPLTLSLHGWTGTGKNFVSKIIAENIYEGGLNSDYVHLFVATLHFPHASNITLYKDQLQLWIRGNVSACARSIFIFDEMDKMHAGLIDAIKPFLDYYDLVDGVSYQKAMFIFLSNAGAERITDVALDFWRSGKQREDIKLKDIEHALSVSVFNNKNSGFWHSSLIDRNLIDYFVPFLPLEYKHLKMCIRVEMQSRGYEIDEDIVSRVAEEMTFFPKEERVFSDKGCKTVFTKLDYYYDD
Sequence of Luciferin 4-monooxygenase (Photinus pyralis) (P08659 whole entry, looked up): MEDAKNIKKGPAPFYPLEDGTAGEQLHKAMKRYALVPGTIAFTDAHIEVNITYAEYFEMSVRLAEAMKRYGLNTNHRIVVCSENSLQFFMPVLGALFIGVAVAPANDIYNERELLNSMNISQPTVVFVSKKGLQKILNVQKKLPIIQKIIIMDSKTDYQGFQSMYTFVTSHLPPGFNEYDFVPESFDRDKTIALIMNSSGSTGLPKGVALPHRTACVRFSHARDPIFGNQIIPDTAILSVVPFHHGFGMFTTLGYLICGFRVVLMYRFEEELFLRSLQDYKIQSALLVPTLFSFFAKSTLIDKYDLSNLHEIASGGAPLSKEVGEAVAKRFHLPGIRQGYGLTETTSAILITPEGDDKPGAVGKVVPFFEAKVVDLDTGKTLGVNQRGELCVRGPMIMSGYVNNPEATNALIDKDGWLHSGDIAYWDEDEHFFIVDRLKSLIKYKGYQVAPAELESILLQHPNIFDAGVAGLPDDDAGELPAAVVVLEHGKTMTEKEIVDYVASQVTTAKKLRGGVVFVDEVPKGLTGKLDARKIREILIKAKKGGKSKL

In the case of `O=C1OCCC/C=C\[C@H]2OC34C=CCN(Cc5ccccc5)C(=O)[C@H]3N(CCCCCCO)C(=O)[C@@H]4C12` (stereo not given in full), the composite z-score was 0.727 in [1]; -0.39 in experiment [2]; 0.0123 in [3]; -1.98 in experiment [4]; -1.61 in experiment [5]; -0.929 in [6]. Further, the composite z-score in the experiment on Lefty1 is -1.55; in [8], -0.513; in experiment [10], -0.489; in experiment [15], -0.821; in [16], -0.147; in the experiment with Torsin-1A (Homo sapiens) [17], -0.309. Also, the figures for the composite z-score (with Torsin-1A (Homo sapiens) [18]; in [19]) were 1.9 and -0.693, respectively. For the same compound, the z-score in experiment [7] was 1.59; in experiment [9], -1.76 (inactive); in [11] it was 0.233 (inactive); in [12] it was -1.14 (inactive); in experiment [13], 1.01 (inactive); in experiment [14] it was 0.0851 (inactive).
On to `CCOc1cc(C(O)C2C=CC3C(=O)N(c4ccccc4)C(=O)C3N2Nc2ccccc2)ccc1O` (stereo not given), for which the composite z-score is 1.3 in [1]; 1.19 in experiment [2]; 1.54 in [3]; 0.896 in experiment [4]; 0.608 in experiment [5]; -0.106 in experiment [6]. The composite z-score was -0.231 in the experiment on Lefty1; 0.471 in [8]; -0.206 in experiment [10]; 0.0572 in experiment [15]; -0.128 in experiment [16]; -0.577 with Torsin-1A (Homo sapiens) [17]. Further, the composite z-score was 1.66 with Torsin-1A (Homo sapiens) [18] and -0.14 in experiment [19]. The z-score in [7] was -0.0767; in experiment [9], -1.15 (inactive); in [11], 0.318 (inactive); in experiment [12] it was -0.802 (inactive); in [13], 2.15 (inactive); in [14], 0.838 (inactive).
On to `CN1C(=O)C2C=CC(C(O)C3=C[C@H]4C[C@@H](C3)C4(C)C)N(Nc3ccccc3)C2C1=O` (stereo not given in full), for which the composite z-score worked out at 0.274 in experiment [1]; 1.19 in experiment [2]; 0.608 in experiment [3]; 0.816 in [4]; 1.18 in experiment [5]; 0.0364 in experiment [6]. Further, the composite z-score in the experiment with Lefty1 was 0.446; in [8], 0.782; in experiment [10], 0.0737; in experiment [15], 0.186; in [16], -0.0313; with Torsin-1A (Homo sapiens) [17], -0.189. Further, the results for the composite z-score (in the experiment with Torsin-1A (Homo sapiens) [18]; in experiment [19]) were 0.276 and 0.447, respectively. Moreover, the z-score in [7] was -0.838; in [9], -0.179 (inactive); in [11], 0.435 (inactive); in [12], -0.79 (inactive); in experiment [13], 0.812 (inactive); in experiment [14] it was 0.767 (inactive).
Turning to `[N-]=[N+]=NCc1ccccc1[C@@H]1OC(c2ccc(OCCCO)cc2)=N[C@]1(CCS(=O)(=O)c1ccccc1)C(=O)NCc1ccccc1`, the composite z-score was 1.82 in [1]; 1.21 in experiment [2]; 0.878 in experiment [3]; 0.964 in [4]; 1.47 in [5]; 1.37 in experiment [6]. Moreover, the composite z-score was found to be 1.49 with Lefty1; 1.27 in experiment [8]; 0.88 in experiment [10]; 1.09 in experiment [15]; 1.09 in experiment [16]; 0.248 with Torsin-1A (Homo sapiens) [17]. The composite z-score with Torsin-1A (Homo sapiens) [18] stood at 0.467; in [19], 1.4. Also, the z-score in experiment [7] is -0.338; in experiment [9], -0.375 (inactive); in experiment [11], -1.86 (inactive); in experiment [12] it was 0.0656 (inactive); in [13] it was 0.614 (inactive); in experiment [14], -1.66 (inactive).
For the compound `CC(=O)NCCCC[C@@H]1NC(=O)[C@@H]2C[C@H](C(=O)NCCCCN(C)C)[C@H](c3cccc(OCCO)c3)N2C1=O`, the composite z-score was 0.605 in [1]; -0.158 in [2]; -0.208 in [3]; -0.908 in experiment [4]; 1.21 in experiment [5]; 1.08 in [6]. The composite z-score with Lefty1 is 0.471; in experiment [8], -0.159; in [10], -0.0339; in [15], -0.451; in experiment [16] it was -0.154; with Torsin-1A (Homo sapiens) [17], -1.28. Further, the composite z-score with Torsin-1A (Homo sapiens) [18] was 0.0889; in experiment [19], 1.04. For the same compound, the z-score in experiment [7] was -0.446; in [9], 0.603 (inactive); in [11], 0.344 (inactive); in [12] it was -0.269 (inactive); in experiment [13], 0.0043 (inactive); in [14], -0.874 (inactive).

The record behind these values is PubChem BioAssay.
